# Reference: PubChem BioAssay (Tox21)
# Results filed as inconclusive are left out. Entries that show only a call come without a potency. Unmarked numbers belong to inactive results. Active and inactive are the calls of the source. Unless noted, calls follow the shape of the dose curve; as a rule, active = well fitted curve in the direction sought with a large enough effect in the repeat runs; inconclusive = weak or mixed curves; inactive = no such curve, though single readings can be large; an effect the other way counts as inactive or inconclusive.
# What was measured:
# [1] = qHTS assay to identify small molecule agonists of the peroxisome proliferator-activated receptor delta (PPARd) signaling pathway - cell viability counter screen (AID 743211); also: nearly all actives have a fitted effect of over 55% in size
# Procedure, shortened: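 Viability was measured as CellTiter-Glo luminescence (30 min, room temperature) in the same wells as the beta-lactamase readout. GeneBLAzer PPARd UAS-bla HEK293H cells received compound after 5 h plating and were incubated 17 h at 37 C.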
# [2] = target: Peroxisome proliferator-activated receptor delta (Homo sapiens) (UniProt Q03181); assay: qHTS assay to identify small molecule agonists of the peroxisome proliferator-activated receptor delta (PPARd) signaling pathway (AID 743212; calls by dose curve)
# Peroxisome proliferator-activated receptor delta (Homo sapiens), sequence (Q03181 whole entry, looked up): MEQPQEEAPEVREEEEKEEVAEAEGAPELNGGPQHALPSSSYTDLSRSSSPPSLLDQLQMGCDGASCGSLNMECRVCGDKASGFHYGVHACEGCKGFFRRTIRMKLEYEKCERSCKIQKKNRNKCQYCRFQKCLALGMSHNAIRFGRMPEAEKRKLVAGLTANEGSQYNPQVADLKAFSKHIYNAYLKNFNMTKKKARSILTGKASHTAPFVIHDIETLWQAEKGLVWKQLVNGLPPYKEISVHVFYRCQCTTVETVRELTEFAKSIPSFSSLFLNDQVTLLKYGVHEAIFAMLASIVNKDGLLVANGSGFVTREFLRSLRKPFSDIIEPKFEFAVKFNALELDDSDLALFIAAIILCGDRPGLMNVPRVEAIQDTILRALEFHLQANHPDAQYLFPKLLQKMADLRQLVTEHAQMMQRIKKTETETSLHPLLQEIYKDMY
# Procedure, shortened: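 Beta-lactamase reporter read by fluorescence (LiveBLAzer B/G FRET, 2 h, room temperature). Test agents, in DMSO, incubated at 37 C with PPARd-bla HEK293H cells.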
# [3] = qHTS assay to identify small molecule antagonists of the peroxisome proliferator-activated receptor delta (PPARd) signaling pathway - cell viability counter screen (AID 743213); also: nearly all actives have a fitted effect of over 50% in size
# Procedure, shortened: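 Agonist-stimulated (L165041, 300 nM final) HEK293H PPARd UAS-bla cells are exposed to compounds for 17 h at 37 C, and ATP-based luminescence (CellTiter-Glo) from the same wells reports cytotoxicity.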
# [4] = target: Bile acid receptor (Homo sapiens) (UniProt Q96RI1); assay: qHTS assay to identify small molecule antagonists of the farnesoid-X-receptor (FXR) signaling pathway (AID 743217; active = well fitted inhibition curve with a large enough effect in the signal ratio in the repeat runs, not every such curve was filed as active; the % refers to the signal ratio)
# Bile acid receptor (Homo sapiens), sequence (Q96RI1 whole entry, looked up): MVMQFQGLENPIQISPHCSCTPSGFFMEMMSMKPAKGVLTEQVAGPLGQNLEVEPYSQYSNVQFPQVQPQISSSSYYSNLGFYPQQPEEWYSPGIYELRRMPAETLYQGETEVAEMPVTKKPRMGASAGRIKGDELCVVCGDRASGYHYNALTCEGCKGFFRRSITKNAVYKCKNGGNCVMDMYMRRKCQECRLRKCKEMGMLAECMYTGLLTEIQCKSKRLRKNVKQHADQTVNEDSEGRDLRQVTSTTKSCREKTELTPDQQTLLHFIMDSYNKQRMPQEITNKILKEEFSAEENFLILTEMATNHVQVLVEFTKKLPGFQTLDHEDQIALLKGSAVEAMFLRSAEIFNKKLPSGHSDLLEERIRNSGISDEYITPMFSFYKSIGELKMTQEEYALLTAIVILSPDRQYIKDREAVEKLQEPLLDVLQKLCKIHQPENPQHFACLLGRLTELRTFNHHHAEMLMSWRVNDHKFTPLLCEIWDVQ
# Procedure, shortened: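 Test compounds are pin-transferred onto FXR-bla HEK 293T cells, then chenodeoxycholic acid is added at 50 uM final. After 16 h at 37 °C, LiveBLAzer B/G substrate is applied for 2 h at room temperature and fluorescence read.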
# [5] = target: Bile acid receptor (Homo sapiens) (UniProt Q96RI1); assay: qHTS assay to identify small molecule agonists of the farnesoid-X-receptor (FXR) signaling pathway (AID 743220; active = well fitted activation curve with a large enough effect in the signal ratio in the repeat runs, not every such curve was filed as active; the % refers to the signal ratio; also: potency is read from the fitted curve at half-maximal effect)
# Procedure, shortened: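 FXR-UAS-bla HEK 293T cells carrying a UAS-driven beta-lactamase reporter were plated for 5 h at 37C/5% CO2, then exposed to DMSO-dissolved Tox21 10K compounds for 16 h at 37C. A LiveBLAzer B/G FRET substrate was loaded for 2 h at room temperature before fluorescence reading.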
# [6] = qHTS assay to identify small molecule antagonists of the farnesoid-X-receptor (FXR) signaling pathway - cell viability counter screen (AID 743221; active = well fitted cell-killing curve with a large enough effect in the repeat runs, not every such curve was filed as active; also: nearly all actives have a fitted effect of over 50% in size)
# Procedure, shortened: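 Cytotoxicity counter screen run in the FXR-bla reporter wells: HEK 293T cells exposed to compound with 50 uM (final) chenodeoxycholic acid for 16 h, 37 C, then viability measured by CellTiter-Glo luminescence after 30 min, room temperature.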
# [7] = target: Vitamin D3 receptor (Homo sapiens) (UniProt P11473); assay: qHTS assay to identify small molecule agonists of the vitamin D receptor (VDR) signaling pathway (AID 743222; calls by dose curve)
# Vitamin D3 receptor (Homo sapiens), sequence (P11473 whole entry, looked up): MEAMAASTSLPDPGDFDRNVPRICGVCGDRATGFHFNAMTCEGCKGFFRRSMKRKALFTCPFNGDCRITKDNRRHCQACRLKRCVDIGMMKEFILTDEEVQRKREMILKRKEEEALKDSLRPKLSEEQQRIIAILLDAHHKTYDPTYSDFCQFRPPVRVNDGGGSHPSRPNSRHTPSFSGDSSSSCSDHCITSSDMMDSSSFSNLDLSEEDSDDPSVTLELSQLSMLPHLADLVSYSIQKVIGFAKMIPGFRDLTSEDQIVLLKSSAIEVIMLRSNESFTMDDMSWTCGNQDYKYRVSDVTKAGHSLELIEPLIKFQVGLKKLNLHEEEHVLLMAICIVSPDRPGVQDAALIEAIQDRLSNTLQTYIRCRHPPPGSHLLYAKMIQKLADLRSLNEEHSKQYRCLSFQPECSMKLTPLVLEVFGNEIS
# Procedure, shortened: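 Tox21 cell reporter format: VDR-bla line, 16 h compound exposure in 5% CO2 at 37C, then fluorescence intensity after 2 h with LiveBLAzer B/G FRET substrate.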
# [8] = target: Vitamin D3 receptor (Homo sapiens) (UniProt P11473); assay: qHTS assay to identify small molecule antagonists of the vitamin D receptor (VDR) signaling pathway (AID 743223; active = well fitted inhibition curve with a large enough effect in the signal ratio in the repeat runs, not every such curve was filed as active; the % refers to the signal ratio)
# Procedure, shortened: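 Antagonist mode: compound added to VDR-bla cells alongside agonist 1alpha,25-dihydroxyvitamin D3 (3 nM final), incubation 16 h at 37C. Read-out is LiveBLAzer FRET fluorescence, 2 h at room temperature.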
# [9] = qHTS assay to identify small molecule agonists of the vitamin D receptor (VDR) signaling pathway - cell viability counter screen (AID 743224); also: series mostly up to about 63 µM; nearly all actives have a fitted effect of over 50% in size
# Procedure, shortened: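 CellTiter-Glo viability readout on VDR-bla cells, measured after 16 h of compound treatment at 37C in the same wells.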
# [10] = qHTS assay to identify small molecule antagonists of the vitamin D receptor (VDR) signaling pathway - cell viability counter screen (AID 743225); also: nearly all actives have a fitted effect of over 50% in size
# Procedure, shortened: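 Cytotoxicity counter screen read by CellTiter-Glo luminescence (30 min, room temperature) in the same wells as the VDR-bla antagonist readout. HEK 293T VDR-UAS-bla cells had 16 h at 37C with compound and 3 nM (final) 1-alpha,25-dihydroxyvitamin D3, then 2 h with FRET substrate.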
# [11] = qHTS assay to identify small molecule agonists of the NFkB signaling pathway (AID 1159509; active = well fitted curve in the direction sought with a large enough effect in the signal ratio in the repeat runs, not every such curve was filed as active; the % refers to the signal ratio; also: series mostly up to about 61 µM)
# Procedure, shortened: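 Beta-lactamase reporter assay run in quantitative high-throughput format on an NF-kB-responsive ME-180 line, with 5 hr compound treatment and a FRET-based blue/green fluorescence readout.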
# [12] = qHTS assay to identify small molecule agonists of the NFkB signaling pathway - cell viability counter screen (AID 1159515; calls by dose curve; also: series mostly up to about 61 µM; nearly all actives have a fitted effect of over 55% in size)
# Procedure, shortened: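 Tox21 library compounds were tested for cytotoxicity against NFkB-bla ME-180 cells during a 5 hr exposure at 37 C. CellTiter-Glo luminescence served as the viability read-out.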
# [13] = qHTS assay to identify small molecule agonists of the endoplasmic reticulum stress response signaling pathway (AID 1159516; active = well fitted activation curve with a large enough effect in the signal ratio in the repeat runs, not every such curve was filed as active; the % refers to the signal ratio)
# Procedure, shortened: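 Fluorescence at 460 and 530 nm (405 nm excitation) reports beta-lactamase from an ER stress response element in HeLa cells treated 5 hr at 37 C.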
# [14] = qHTS assay to identify small molecule agonists of the endoplasmic reticulum stress response signaling pathway - cell viability counter screen (AID 1159517; calls by dose curve)
# Procedure, shortened: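 Cytotoxicity of test compounds toward ESRE-bla HeLa cells was assessed after 5 hr exposure. The luminescent CellTiter-Glo signal was measured 30 min after reagent addition.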
# [15] = qHTS assay to identify small molecule antagonists of the retinoid-related orphan receptor gamma (ROR-gamma) signaling pathway - cell viability counter screen (AID 1159520); also: nearly all actives have a fitted effect of over 50% in size
# Procedure, shortened: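 Tet-on ROR gamma CHO cells (1,000/well) were plated 4 hr, given compounds in DMSO for 2 hr at 37 C, then induced with 1 uM final doxycycline for 16 hr. Viability was read as ATP by CellTiter-Glo luminescence after 30 min.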
# [16] = target: Nuclear receptor ROR-gamma (Homo sapiens) (UniProt P51449); assay: qHTS assay to identify small molecule antagonists of the retinoid-related orphan receptor gamma (ROR-gamma) signaling pathway (AID 1159521)
# Procedure, shortened: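 Antagonist read-out: drop in luminescence (ONE-Glo) from an RORE-LUC reporter in CHO cells with doxycycline-inducible ROR-gamma; 2 hr compound pretreatment, 1 uM doxycycline, 16 hr incubation at 37 C.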
# [17] = qHTS assay to identify small molecule agonists of the AP-1 signaling pathway - cell viability counter screen (AID 1159525; calls by dose curve; also: nearly all actives have a fitted effect of over 55% in size)
# Procedure, shortened: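 Each titration point was normalised to DMSO and tetra n-octyl ammonium bromide controls. The read was Cell Titer Glo luminescence after 30 min at RT, following 5 h compound exposure of ME-180 AP-1-bla cells at 37 °C.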
# [18] = qHTS assay to identify small molecule agonists of the AP-1 signaling pathway (AID 1159526; calls by dose curve)
# [19] = target: Peroxisome proliferator-activated receptor delta (Homo sapiens) (UniProt Q03181); assay: qHTS assay to identify small molecule antagonists of the peroxisome proliferator-activated receptor delta (PPARd) signaling pathway (AID 743215; active = well fitted inhibition curve with a large enough effect in the signal ratio in the repeat runs, not every such curve was filed as active; the % refers to the signal ratio; also: series mostly up to about 62 µM)
# Procedure, shortened: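 Here, a reporter line (HEK293H, beta-lactamase under a UAS) measures PPARd signaling. Compounds are tested against agonist L165041 at 300 nM final concentration over 17 h at 37 C, with fluorescence read after substrate.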
# [20] = qHTS assay to identify small molecule agonists of the farnesoid-X-receptor (FXR) signaling pathway - cell viability counter screen (AID 743218); also: nearly all actives have a fitted effect of over 45% in size
# Procedure, shortened: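 Quantitative HTS counter screen measuring ATP-based viability via CellTiter-Glo luminescence in HEK 293T cells carrying a UAS-driven beta-lactamase reporter, after 16 h compound exposure at 37 C.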
Compound,outcome [1],outcome [2],outcome [3],Potency [4],Potency [5],outcome [6],outcome [7],outcome [8],Potency [9],outcome [10],outcome [11],outcome [12],outcome [13],Potency [14],outcome [15],outcome [16],outcome [17],outcome [18],outcome [19],Potency [20]
O=C(O)c1cc(Br)c(O)c(Br)c1,inactive,inactive,inactive,inactive,inactive,inactive,inactive,inactive,inactive,inactive,inactive,inactive,inactive,inactive,inactive,inactive,inactive,inactive,,
CC(C)C[C@H](NC(=O)CNC(=O)[C@H](Cc1ccc(O)cc1)NC(=O)[C@H](CO)NC(=O)[C@H](Cc1c[nH]c2ccccc12)NC(=O)[C@H](Cc1cnc[nH]1)NC(=O)[C@@H]1CCC(=O)N1)C(=O)N[C@@H](CCCN=C(N)N)C(=O)N1CCC[C@H]1C(=O)NCC(N)=O (stereo in doubt),inactive,inactive,inactive,inactive,,,inactive,inactive,,inactive,inactive,inactive,inactive,inactive,inactive,inactive,inactive,inactive,,
O=C(CCN1CCN(CCO)CC1)N1c2ccccc2Sc2ccc(C(F)(F)F)cc21,inactive,inactive,inactive,,,inactive,inactive,,inactive,inactive,inactive,inactive,inactive,inactive,inactive,inactive,inactive,inactive,inactive,
NS(=O)(=O)c1ccc(NC(=O)CCC(=O)O)cc1,inactive,inactive,inactive,inactive,inactive,inactive,inactive,,inactive,inactive,inactive,inactive,inactive,inactive,inactive,inactive,inactive,inactive,,inactive
CCCCC(CC)COCCO (configuration not stated),inactive,inactive,inactive,,,inactive,inactive,inactive,inactive,,inactive,inactive,inactive,inactive,inactive,inactive,inactive,inactive,inactive,
CCCCCCOC(=O)CC,inactive,inactive,inactive,inactive,inactive,inactive,,inactive,inactive,inactive,inactive,inactive,inactive,inactive,inactive,inactive,inactive,inactive,,inactive
CC(C)CCCCOC(=O)c1ccccc1C(=O)OCCCCC(C)C,inactive,inactive,inactive,,,inactive,,,inactive,inactive,inactive,inactive,inactive,inactive,inactive,inactive,inactive,inactive,inactive,inactive
COP(=O)(OC)OC(c1ccc(Cl)cc1)P(=O)(OC)OC (configuration not stated),inactive,inactive,inactive,,,inactive,,inactive,,inactive,inactive,inactive,inactive,inactive,inactive,inactive,inactive,inactive,inactive,inactive
CC1(C)S[C@@H]2[C@H](N=CN3CCCCCC3)C(=O)N2[C@H]1C(=O)O,inactive,inactive,inactive,,,inactive,inactive,,inactive,inactive,inactive,inactive,inactive,inactive,inactive,inactive,inactive,inactive,inactive,inactive
CCO[Si](CCCS)(OCC)OCC,inactive,inactive,inactive,,,inactive,,,inactive,inactive,inactive,inactive,inactive,inactive,inactive,inactive,inactive,inactive,,inactive
O=C(O)Cc1ccc(Cl)cc1Cl,inactive,inactive,inactive,,,inactive,,,,inactive,inactive,inactive,inactive,inactive,inactive,inactive,inactive,inactive,inactive,inactive
COc1ccc2c(c1)C(=O)N(CCc1ccc(S(=O)(=O)NC(=O)NC3CCCCC3)cc1)C(=O)C2(C)C,inactive,inactive,inactive,,26.6 µM (active),inactive,,,inactive,inactive,inactive,inactive,inactive,inactive,inactive,inactive,inactive,inactive,inactive,
CC(C)(C)c1cc(CCC(=O)NN)cc(C(C)(C)C)c1O,inactive,inactive,inactive,,,inactive,inactive,inactive,inactive,,inactive,inactive,inactive,inactive,inactive,inactive,inactive,inactive,,inactive
CC(=O)Nc1cccc(C)c1,inactive,inactive,inactive,,,inactive,,inactive,inactive,inactive,inactive,inactive,inactive,inactive,inactive,inactive,inactive,inactive,,
